Measurements reported in paper PMC4336329 (PLoS ONE, 2015).
Hit rate of the full screen: of about 310,000 compounds, about 14,000 (4.5%) showed an effect of 50% or more. Effects have a minus sign here. Shown is part of a subset that was picked to be rich in strong results.

The molecules below were run against human ether-à-go-go-related gene (hERG) potassium channel (human, UniProt Q12809) (assay: primary screen, population patch clamp on CHO cells stably expressing hERG; higher = less effect of the substance).
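Further: peak tail current of the secondary pulse compared with the same well before compound.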

human ether-à-go-go-related gene (hERG) potassium channel, sequence (Q12809 whole entry, looked up): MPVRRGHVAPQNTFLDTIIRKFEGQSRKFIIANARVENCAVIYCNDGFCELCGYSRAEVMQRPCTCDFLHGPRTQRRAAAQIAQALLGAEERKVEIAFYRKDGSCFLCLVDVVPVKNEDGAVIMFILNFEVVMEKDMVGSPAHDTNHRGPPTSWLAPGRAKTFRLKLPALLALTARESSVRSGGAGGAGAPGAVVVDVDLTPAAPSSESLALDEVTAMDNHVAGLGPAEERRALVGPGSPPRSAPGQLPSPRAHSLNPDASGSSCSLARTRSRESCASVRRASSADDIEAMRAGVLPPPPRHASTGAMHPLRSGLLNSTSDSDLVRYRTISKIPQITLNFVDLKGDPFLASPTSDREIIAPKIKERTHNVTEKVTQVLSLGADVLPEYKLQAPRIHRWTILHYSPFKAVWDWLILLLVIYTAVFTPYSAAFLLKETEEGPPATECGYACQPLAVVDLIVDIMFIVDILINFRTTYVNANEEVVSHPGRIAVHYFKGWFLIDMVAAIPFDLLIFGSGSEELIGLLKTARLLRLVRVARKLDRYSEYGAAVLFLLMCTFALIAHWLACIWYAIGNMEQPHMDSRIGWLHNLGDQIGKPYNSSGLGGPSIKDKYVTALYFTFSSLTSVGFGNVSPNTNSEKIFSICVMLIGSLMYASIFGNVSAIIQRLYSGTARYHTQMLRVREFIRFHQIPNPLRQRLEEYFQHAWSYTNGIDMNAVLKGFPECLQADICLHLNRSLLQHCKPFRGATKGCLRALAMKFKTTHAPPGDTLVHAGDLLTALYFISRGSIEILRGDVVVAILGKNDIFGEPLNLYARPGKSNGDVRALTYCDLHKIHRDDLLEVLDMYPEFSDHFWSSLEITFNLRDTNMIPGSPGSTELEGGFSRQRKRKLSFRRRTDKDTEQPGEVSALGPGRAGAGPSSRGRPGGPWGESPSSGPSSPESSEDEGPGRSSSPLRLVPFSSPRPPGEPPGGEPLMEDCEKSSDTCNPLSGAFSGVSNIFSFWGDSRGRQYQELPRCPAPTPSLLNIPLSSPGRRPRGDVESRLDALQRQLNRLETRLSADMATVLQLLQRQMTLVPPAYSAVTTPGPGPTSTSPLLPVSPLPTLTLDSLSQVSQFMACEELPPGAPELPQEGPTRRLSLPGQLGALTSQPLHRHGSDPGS

First: Cc1ccc(S(=O)(=O)N2CCN(S(=O)(=O)N3CCOCC3)CC2)cc1
Second: Cn1cc(C(=O)N2CCN(c3cccc(Cl)c3)CC2)c(=O)c2cc(S(=O)(=O)N3CCOCC3)ccc21
The “hERG current change (%, negative = inhibition) at 10uM” value of the first is higher: 13.4% for the first, -17.6% for the second.

First: COCCCNC(=O)CCc1nnc2ccc(N3CCC(C)CC3)nn12
Second: CCOC(=O)N1CCC(N(CCN(C)C)C(=S)Nc2ccccc2OCC)CC1
The “hERG current change (%, negative = inhibition) at 10uM” value of the first is higher: 10.9% for the first, -8.05% for the second.

First: O=C(CSC1=NS(=O)(=O)c2ccccc2N1)c1ccccc1
Second: c1ccc(CN2C3=NCCN3c3ccccc32)cc1
The “hERG current change (%, negative = inhibition) at 10uM” value of the first is higher: -8.85% for the first, -39.5% for the second.

First: COc1ccc(CNC(=O)C/C(C)=N/NC(=O)COc2ccc(Br)cc2)cc1
Second: COc1ccc(NC(=O)CCOc2ccccc2)c(OC)c1
The “hERG current change (%, negative = inhibition) at 10uM” value of the first is lower: -33.3% for the first, 1.87% for the second.

First: O=C(O)c1ccc(NCc2cccnc2)c([N+](=O)[O-])c1
Second: O=C(N/N=C/c1cccnc1)c1ccc([N+](=O)[O-])cc1
The “hERG current change (%, negative = inhibition) at 10uM” value of the first is higher: 30% for the first, -7.74% for the second.

First: Cc1ccc(C(=O)n2nc(-c3ccccc3)nc2NCc2ccco2)cc1
Second: N#Cc1nc(-c2ccc(OCc3ccccc3)cc2)oc1NCc1ccco1
The “hERG current change (%, negative = inhibition) at 10uM” value of the first is higher: 16% for the first, 7.75% for the second.

First: Cc1cc(C)n(CCC(=O)Nc2ccc3c(c2)OCCO3)n1
Second: Cc1cc(C)nc(NS(=O)(=O)c2ccc(NC(=O)CCN3C(=O)c4ccccc4C3=O)cc2)n1
The “hERG current change (%, negative = inhibition) at 10uM” value of the first is higher: 17.1% for the first, 3.74% for the second.

Going from `COc1ccc(CN2CCCCC2c2cccnc2)cc1C` (centres unmarked) to `Br.Cc1ccc(C)c(C(=O)CN2C3=NCCCN3c3ccccc32)c1`, the “hERG current change (%, negative = inhibition) at 10uM” value falls from 0.438% to -69.2%.

Going from `CCOC(=O)N1CCN(C(=O)c2oc(=O)c3ccccc3c2-c2ccc(C)cc2)CC1` to `Cc1ccc(-c2c(C(=O)N3CCOCC3)oc(=O)c3ccccc23)cc1`, the “hERG current change (%, negative = inhibition) at 10uM” value rises from -31.4% to -17.8%.

First: Cc1nc2ccccc2c2oc(C(=O)N3CCC(N4CCCCC4)CC3)cc12
Second: Cc1nc2ccccc2c2oc(C(=O)N3CCN(C4CCCCC4)CC3)cc12
The “hERG current change (%, negative = inhibition) at 10uM” value of the first is higher: -38.8% for the first, -64.7% for the second.

Going from `O=C(c1oc(=O)c2ccccc2c1-c1ccccc1)N1CCC(O)CC1` to `O=C(c1oc(=O)c2ccccc2c1-c1ccccc1)N1CCOCC1`, the “hERG current change (%, negative = inhibition) at 10uM” value falls from -11.6% to -24.6%.

Compared with `O=C(c1ccco1)N1CCN(C(=O)c2oc(=O)c3ccccc3c2-c2ccccc2)CC1`, `O=C(c1oc(=O)c2ccccc2c1-c1ccccc1)N1CCN(C2CCCCC2)CC1` is lower in “hERG current change (%, negative = inhibition) at 10uM” value: -50.7% for the first, -61.6% for the second.

Going from `Cc1nc2ccccc2c2oc(C(=O)N3CCC(C)CC3)cc12` to `CC1CCN(C(C)C(=O)Nc2ccccc2-c2ccccc2)CC1.O=C(O)C(=O)O` (centres unmarked), the “hERG current change (%, negative = inhibition) at 10uM” value rises from -30.5% to -15.4%.

Going from `CCOC(=O)c1cnn2c(N)c(C#N)cnc12` to `CCOC(=O)c1sc(=NC(=O)COc2ccc(Cl)cc2)n(C)c1C`, the “hERG current change (%, negative = inhibition) at 10uM” value falls from 13.9% to 3.44%.

Compared with `C/C(=N\O)C(=O)NCCN1CCCCC1`, `Clc1cccc(CN2CCCCCC2)c1` is higher in “hERG current change (%, negative = inhibition) at 10uM” value: -10.2% for the first, 12.3% for the second.

Compared with `Cc1c(C#N)c(NC(=O)CCl)n(Cc2ccc(F)cc2)c1C`, `Cc1ccc(S(=O)(=O)CCC(=O)c2ccc(F)cc2)cc1` is lower in “hERG current change (%, negative = inhibition) at 10uM” value: 12.8% for the first, 8.7% for the second.

Compared with `CCn1c2c(c3cc(OCC(C)C)ccc31)CCCC2=O`, `O=C1CCCc2ccccc2N1Cc1ccc(Cl)cc1Cl` is lower in “hERG current change (%, negative = inhibition) at 10uM” value: 6.13% for the first, -18.2% for the second.

First: Cc1cc(C(=O)Nc2ccccn2)cs1
Second: O=C(NC(=S)Nc1ccc(Br)cn1)c1cncc(Br)c1
The “hERG current change (%, negative = inhibition) at 10uM” value of the first is lower: 3.35% for the first, 11.3% for the second.

Compared with `CC(C(=O)Nc1ccccc1-c1ccccc1)N1CCOCC1` (centres unmarked), `CC(C(=O)Nc1ccccc1-c1ccccc1)N1CCN(Cc2ccccc2)CC1` (centres unmarked) is lower in “hERG current change (%, negative = inhibition) at 10uM” value: -2% for the first, -72.2% for the second.

Compared with `CC(C(=O)Nc1ccccc1-c1ccccc1)N1CCN(S(=O)(=O)c2ccccc2)CC1` (centres unmarked), `CC(C(=O)Nc1ccccc1-c1ccccc1)N1CCN(C(=O)c2ccccc2)CC1` (centres unmarked) is lower in “hERG current change (%, negative = inhibition) at 10uM” value: -14.3% for the first, -66.9% for the second.

Compared with `CC(C(=O)NC1CCCC1)N1CCN(Cc2ccccc2)CC1` (centres unmarked), `O=C(CSc1nnc(C2CCCCC2)o1)Nc1ccccc1Cl` is lower in “hERG current change (%, negative = inhibition) at 10uM” value: 28.6% for the first, -11.5% for the second.

First: COCCOC(=O)C1=C(C)N=C2SCCC(=O)N2C1c1cccs1 (centres unmarked)
Second: Br.CCOC(=O)CN1C2=NCCCN2c2ccccc21
The “hERG current change (%, negative = inhibition) at 10uM” value of the first is higher: 13.8% for the first, 2.95% for the second.

First: COc1cc(-c2csc(N3CCOCC3)n2)cc(OC)c1OC
Second: COc1cc(C)c(NC(=O)COc2cccc3c2OC(C)(C)C3)cc1OC
The “hERG current change (%, negative = inhibition) at 10uM” value of the first is higher: 13.3% for the first, -7.8% for the second.

Compared with `Cc1ccc(C)c(N2CCN(C(=O)CCCOc3cc(=O)n(C)c4ccccc34)CC2)c1`, `Cc1ccc(C)c(C(=O)CN2C(=O)c3ccccc3C2=O)c1` is higher in “hERG current change (%, negative = inhibition) at 10uM” value: -40.8% for the first, 9.96% for the second.

Going from `O=CNc1ccccc1` to `O=CNc1ccc(OP(=O)(Oc2ccccc2)Oc2ccccc2)cc1`, the “hERG current change (%, negative = inhibition) at 10uM” value falls from 14.6% to -61.7%.

Going from `COc1ccc(NP(=O)(Nc2ccc(OC)cc2)Oc2ccccc2)cc1` to `O=C(NCc1ccccc1)c1ccc(Oc2ccc(C(=O)NCc3ccccc3)cc2)cc1`, the “hERG current change (%, negative = inhibition) at 10uM” value rises from -13.9% to -3.44%.

Compared with `CN(C)c1ccc(/C=C/C=N/Nc2nc(N3CCOCC3)nc(N3CCOCC3)n2)cc1`, `CCc1ccc(Nc2nc(N3CCOCC3)nc(N3CCOCC3)n2)cc1.Cl` is higher in “hERG current change (%, negative = inhibition) at 10uM” value: 0.992% for the first, 8.6% for the second.

Compared with `Cc1ccc(/C=N/NC(=O)CSc2nc3nc(C)cc(C)n3n2)cc1`, `Cc1cc(Nc2ccc(Br)cc2F)n2nc(C)nc2n1` is lower in “hERG current change (%, negative = inhibition) at 10uM” value: -19.3% for the first, -21.5% for the second.

Compared with `O=C(N/N=C/c1cn[nH]c1-c1ccc(Cl)cc1)c1ccc([N+](=O)[O-])cc1`, `O=C(N/N=C\c1cn[nH]c1-c1ccccc1)c1ccc([N+](=O)[O-])cc1` is lower in “hERG current change (%, negative = inhibition) at 10uM” value: -51.5% for the first, -64.9% for the second.

First: O=C(N/N=C\c1ccc(COc2ccc([N+](=O)[O-])cc2)o1)c1ccc(Cl)cc1
Second: O=C(N/N=C\c1ccc(COc2ccc([N+](=O)[O-])cc2)o1)c1cccc(Cl)c1
The “hERG current change (%, negative = inhibition) at 10uM” value of the first is lower: -67.6% for the first, 4.17% for the second.

Going from `COc1ccc(-c2[nH]ncc2/C=N/NC(=O)c2cccc([N+](=O)[O-])c2)cc1OC` to `COc1ccc(/C=N/NC(=O)c2cccc([N+](=O)[O-])c2)cc1OC`, the “hERG current change (%, negative = inhibition) at 10uM” value rises from -62.1% to 5.28%.

Going from `O=C(CNC(=O)c1ccc(F)cc1)N/N=C/c1cn[nH]c1-c1ccccc1` to `O=C(N/N=C/c1cn[nH]c1-c1ccc(F)cc1)c1ccncc1`, the “hERG current change (%, negative = inhibition) at 10uM” value rises from -18.1% to 6.55%.

Going from `O=C(N/N=C\c1cn[nH]c1-c1ccccc1)c1cccnc1` to `COc1ccc(-c2[nH]ncc2/C=N\NC(=O)c2ccc(C(C)(C)C)cc2)cc1OC`, the “hERG current change (%, negative = inhibition) at 10uM” value falls from -1.27% to -9.5%.

Going from `Cc1cc(C(=O)N/N=C\c2ccc(COc3ccc([N+](=O)[O-])cc3)o2)ccc1[N+](=O)[O-]` to `COc1ccc(C2C(C#N)=C(C)NC3=C2S(=O)(=O)c2ccccc23)cc1` (centres unmarked), the “hERG current change (%, negative = inhibition) at 10uM” value falls from -7.77% to -38.6%.

Compared with `O=C(NCc1ccccc1Cl)C1=CC=CN2CCS(=O)(=O)N=C12`, `Cl.Clc1ccc(CN2C3=NCCCN3c3ccccc32)c(Cl)c1` is lower in “hERG current change (%, negative = inhibition) at 10uM” value: -11.1% for the first, -66% for the second.

Going from `COc1ccc(Cl)c(NCCC(=O)O)c1` to `CNC(=O)NC(=O)COC(=O)c1n[nH]c2ccccc12`, the “hERG current change (%, negative = inhibition) at 10uM” value rises from 15.5% to 16.5%.

Going from `Cc1c(N=C/C=C/c2ccccc2)c(=O)n(-c2ccccc2)n1C` to `Cl.c1ccc(CN2C3=NCCCN3c3ccccc32)cc1`, the “hERG current change (%, negative = inhibition) at 10uM” value falls from 11.1% to -57.5%.

First: O=S(N1CCc2ccccc21)C12CC3CC(CC(C3)C1)C2 (centres unmarked)
Second: O=C1CCCc2ccccc2N1Cc1cccc(Cl)c1
The “hERG current change (%, negative = inhibition) at 10uM” value of the first is higher: -6.09% for the first, -16.3% for the second.

First: O=C1C=C(c2ccc3c(c2)OCO3)C[C@@H](c2ccc(Cl)cc2)C1
Second: O=C1c2ccccc2N(Cc2ccc(Cl)cc2)C2=NCCN12
The “hERG current change (%, negative = inhibition) at 10uM” value of the first is higher: 5.86% for the first, -13.5% for the second.

First: Cl.Clc1ccc(CN2C3=NCCN3c3ccccc32)cc1
Second: Cl.Clc1ccc(CN2C3=NCCCN3c3ccccc32)cc1
The “hERG current change (%, negative = inhibition) at 10uM” value of the first is higher: -69.5% for the first, -75.1% for the second.

First: Cl.ClCCN1C2=NCCCN2c2ccccc21
Second: Cl.O=C(O)CN1C2=NCCCN2c2ccccc21
The “hERG current change (%, negative = inhibition) at 10uM” value of the first is lower: -26.4% for the first, 16.1% for the second.

Going from `C/C(=N\NC(=O)C1CCCN(S(=O)(=O)c2ccccc2)C1)c1ccccn1` (centres unmarked) to `Cc1onc(-c2ccccc2)c1CNS(=O)(=O)c1cccc(Cl)c1`, the “hERG current change (%, negative = inhibition) at 10uM” value rises from -20.8% to -7.19%.

Compared with `CN(C)Cc1c(C(=O)N/N=C/CCc2ccccc2)nnn1-c1nonc1N`, `Cl.Clc1cccc(CN2C3=NCCCN3c3ccccc32)c1` is lower in “hERG current change (%, negative = inhibition) at 10uM” value: -31.1% for the first, -75.4% for the second.

First: Brc1ccc(CN2C3=NCCCN3c3ccccc32)cc1.Cl
Second: Cl.O=C(CN1C2=NCCCN2c2ccccc21)c1ccc(Cl)cc1Cl
The “hERG current change (%, negative = inhibition) at 10uM” value of the first is higher: -74.2% for the first, -79.6% for the second.

In the case of `O=C1CCCC2=C1C(c1ccc(O)c(Br)c1)C1=C(CCCC1=O)N2c1ccccc1`, the “hERG current change (%, negative = inhibition) at 10uM” value is reported as -33%.
